# Measured values reported in PubChem BioAssay (NCATS).
# Inconclusive results are not listed. Entries that show only a call come without a potency. The source made the active and inactive calls. Unless noted, calls come from the whole dose curve; as a rule, active = well fitted curve in the direction sought with a large enough effect; inconclusive = small, poorly fitted or top-dose-only effect, or another doubt; inactive = no such curve, though single readings can be large; an effect the other way counts as inactive or inconclusive.
# Tests used:
# [1] = Confirmatory qHTS for VERO E6 Cytotoxicity Assay: Counterscreen for SARS-CoV-2 CPE Assay (AID 1508605; calls by dose curve; note: nearly all actives have a fitted effect of over 60% in size; note: potency is the fitted concentration of half-maximal effect); details: cell viability luminescence; series mostly up to 20 µM
# [2] = Confirmatory qHTS for activators (rescue) of SARS-CoV-2 Cytopathic Effect (CPE) (AID 1508606; calls by dose curve; note: potency is the fitted concentration of half-maximal effect; nearly all actives have a fitted effect of over 70% in size); details: Vero E6 SARS-CoV-2 CPE rescue, viability luminescence; series mostly up to 20 µM
# [3] = target: Cytochrome P450 3A4 (Homo sapiens) (UniProt P08684); experiment: qHTS Assay for Inhibitors and Substrates of Cytochrome P450 3A4 (AID 884); details: recombinant CYP3A4, Luciferin-PPXE luminescence; series mostly up to 57.1 µM; note: nearly all actives have a fitted effect of over 50% in size; note: potency is the fitted concentration of half-maximal effect
# How it was run: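 20 nM human CYP3A4 with 25 uM Luciferin-PPXE (at KM) in 200 mM KPO4, preincubated 10 min with compound; NADPH regeneration started a 60 min RT reaction. Luciferin detected by luminescence, normalized to 57 uM ketoconazole as full inhibition.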
# [4] = target: Cytochrome P450 3A4 (Homo sapiens) (UniProt P08684); experiment: qHTS Assay for Activators of Cytochrome P450 3A4 (AID 885); details: recombinant CYP3A4, Luciferin-PPXE luminescence, 60 min; series mostly up to 57.1 µM; note: nearly all actives have a fitted effect of over 65% in size
# How it was run: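 Human CYP3A4 (20 nM) with Luciferin-PPXE at 25 uM (its KM) in 200 mM KPO4; 10 min compound preincubation, then NADPH regeneration and 60 min reaction at RT. Luciferin read by luminescence; normalized to 57 uM ketoconazole full inhibition.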
# [5] = test system: Zika virus NS2B-NS3 protease; experiment: Primary screen GU AMC qHTS for Zika virus inhibitors (AID 1347154); details: Zika NS2B-NS3 unlinked protease, AMC fluorogenic substrate; series mostly up to 54.1 µM; note: nearly all actives have a fitted effect of over 70% in size
# How it was run: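 Unlinked Zika NS2B hydrophilic domain/NS3 protease domain noncovalent complex (25 nM final) in 10 mM Tris-HCl pH 8.0, 0.01% Tween 20, with AMC peptide substrate. Fluorescence (ex 340, em 450 nm) change over 15 min, room temperature; percent inhibition fitted to 4-parameter Hill equation.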
# [6] = Primary qHTS for small molecule stabilizers of the endoplasmic reticulum resident proteome: Secreted ER Calcium Modulated Protein (SERCaMP) assay (AID 1508630); details: SH-SY5Y GLuc-SERCaMP (Gaussia luciferase released on ER calcium loss) secretion, thapsigargin, luminescence; series mostly up to 38.4 µM; note: potency is the fitted concentration of half-maximal effect
# How it was run: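 GLuc-SERCaMP-expressing SH-SY5Y cells, pretreated 16 h with compound, are challenged with thapsigargin to empty ER calcium stores; after 4 h, coelenterazine is added directly to the medium and luminescence is imaged.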
# [7] = Primary qHTS for inhibitors of SARS-S pseudo-typed particle cell entry (AID 1479145; calls by dose curve; note: nearly all actives have a fitted effect of over 45% in size); details: SARS-S pseudotyped particle cell entry, luciferase reporter; series mostly up to 57.1 µM
# [8] = Primary qHTS for Huh7 cytotoxicity: counterscreen for inhibitors of MERS-S pseudotyped particle cell entry (AID 1479147; calls by dose curve); details: cell viability read-out; series mostly up to 57.1 µM
# [9] = Primary qHTS for inhibitors of MERS-S pseudo-typed particle cell entry (AID 1479149; calls by dose curve; note: nearly all actives have a fitted effect of over 60% in size); details: MERS-S pseudotyped particle entry, luciferase; series mostly up to 57.1 µM
# [10] = Primary qHTS for Vero E6 cytotoxicity: counterscreen for inhibitors of SARS-S pseudo-typed particle cell entry (AID 1479150; calls by dose curve); details: cell viability; series mostly up to 57.1 µM
# [11] = AP1 Signaling Pathway (AID 357; active = well fitted curve in either direction with a large enough effect, not every such curve was filed as active); details: ME-180 AP-1-bla reporter, EGF-induced, beta-lactamase ratio, 5 h; series mostly up to 38 µM
# How it was run: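 ME-180 cells with beta-lactamase reporter under AP-1 response element, stimulated with EC50 EGF; compounds tested in titration series, 5 h at 37 °C. CCF4 substrate added 2.5 h at room temperature; 460/530 nm emission ratio gave %activity and AC50.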
# [12] = NFAT Signaling Pathway (AID 444; active = well fitted curve in either direction with a large enough effect, not every such curve was filed as active;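 note: carbachol stimulus at about its EC50 of 1 µM final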); details: Jurkat NFAT-bla M1, carbachol, beta-lactamase ratio, 5 h
# How it was run: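 Jurkat cells carrying an NFAT-driven β-lactamase reporter and co-transfected muscarinic M1 receptor were treated with compound plus carbachol (1 uM final, an EC50 level) for 5 h at 37 °C. CCF4 loading followed for 1 h at RT; 460/530 nm ratio gave %activity.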
# Furin (Homo sapiens) = Furin (Homo sapiens) (UniProt P09958); experiment: Furin counterscreen qHTS for Zika virus inhibitors (AID 1347149); details: furin enzymatic counterscreen, fluorogenic substrate; series mostly up to 57.5 µM;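 note: purified recombinant full-length human furin enzyme at 5 nM; fluorescence gain from furin cutting a BOC-RVRR-AMC peptide substrate over 15 min; top concentration of the series differs between compounds; nearly all actives have a fitted effect of over 70% in size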
# How it was run: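 Fluorogenic cleavage of BOC-RVRR-AMC (2 microM final, Km ~15 µM) was monitored (ex 340, em 450 nm) at 37C after 15 min RT preincubation of 5 nM furin with compounds in HEPES pH 7.0 buffer with CaCl2 and Triton X-100. Percent inhibition was fitted to a 4-parameter Hill curve.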
# [13] = HepG2 cells viability qHTS for Zika virus inhibitors (AID 1347168); details: Zika counter-screen; series mostly up to 45.9 µM
# How it was run: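 Counter-screen for cytotoxicity of hits from NS2B-NS3 protease qHTS. Overnight-attached cells (2.5 x 10^5 cells/mL, DMEM/4% FBS) were dosed in titration, incubated 24 to 48 hours, then assayed by CellTiter Glo.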
# [14] = target: Phenylethanolamine N-methyltransferase (Homo sapiens) (UniProt P11086); experiment: Confirmatory Screen for Target Class Profiling of Small Molecule Inhibitors of Methyltransferases (AID 1745852); details: MTase-Glo luminescence, SAH detection, recombinant enzyme; measured here: PNMT max response; stronger effect = lower value
# [15] = qHTS drug screen for cell cycle checkpoint inhibitors in PARPi-resistant BRCA-mutant ovarian cancer cell lines. (AID 1963452; calls by dose curve); details: PEO1/OlaR viability, CellTiter-Glo luminescence, 96 h, stronger effect = lower value
# How it was run: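 PEO1, PEO4 and PEO1/OlaR ovarian cancer cells, 600 per well, exposed 96 h at 37C to a dilution series. Viability read by CellTiter-Glo luminescence, normalized to DMSO and empty wells; activity summarized as Z-AUC.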
# NIH3T3 = experiment: qHTS assay to identify novel small-molecules to repurpose for Merkel cell carcinoma treatment (AID 1296009); details: MCC and control cell lines, CellTiter-Glo viability, 72 h; at 44.8 µM (top of the series) unless noted; note: nearly all actives have a fitted effect of over 60% in size
# How it was run: (§1)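 Cells exposed to NPC (8-point) and MIPE (11-point) compound dilutions for 72 hr at 37 degree celsius; viability read by CellTiter-Glo luminescence, normalized to no-cell and DMSO in-plate controls.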
# [16] = qHTS to identify inhibitors of the type 1 interferon - major histocompatibility complex class I in skeletal muscle: primary screen against the NCATS Mechanism Interrogation Plate v5.0 (MIPE) Libary (AID 1347411); details: iHSKM cells + IFN-b, HiBiT-tagged MHC-I luminescence, 24 h; series mostly up to 45.8 µM; note: nearly all actives have a fitted effect of over 65% in size; note: potency is the fitted concentration of half-maximal effect
# How it was run: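 Immortalized human C25cl48 myoblasts with HiBit knocked into endogenous HLA-B*08:01 were stimulated with 4.0 ng/ml IFN-beta and exposed to compounds (11-point 1:3 titration, top 46 uM final) for 24 hrs at 37 C; HiBiT lytic luminescence measured.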
# [17] = qHTS assay to identify inhibitors of the type 1 interferon - major histocompatibility complex class I in skeletal muscle: Counter screen cell viability and HiBit confirmation (AID 1347412); details: iHSKM muscle cells + IFN-b, HiBiT or CellTiter-Glo, 24 h; Potency: HiBiT; Viability, at 45.9 µM (top of the series); note: nearly all actives have a fitted effect of over 60% in size; note: potency is the fitted concentration of half-maximal effect
# How it was run: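 CRISPR HLA-B*08:01-HiBit immortalized human myoblasts (C25cl48) stimulated with 4 ng/ml IFN-beta and compounds (12-point 1:3, top 46 uM final) for 24 h at 37 C. Duplicate plates read by HiBit lytic luminescence or CellTiter Glo ATP.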
# HEK293T = experiment: qHTS assay to identify novel small-molecules to repurpose for Merkel cell carcinoma treatment (AID 1296009); details: MCC and control cell lines, CellTiter-Glo viability, 72 h; at 44.8 µM (top of the series) unless noted; note: nearly all actives have a fitted effect of over 60% in size
# How it was run: as §1
# Chain of Phenylethanolamine N-methyltransferase (Homo sapiens) (P11086 whole entry, looked up): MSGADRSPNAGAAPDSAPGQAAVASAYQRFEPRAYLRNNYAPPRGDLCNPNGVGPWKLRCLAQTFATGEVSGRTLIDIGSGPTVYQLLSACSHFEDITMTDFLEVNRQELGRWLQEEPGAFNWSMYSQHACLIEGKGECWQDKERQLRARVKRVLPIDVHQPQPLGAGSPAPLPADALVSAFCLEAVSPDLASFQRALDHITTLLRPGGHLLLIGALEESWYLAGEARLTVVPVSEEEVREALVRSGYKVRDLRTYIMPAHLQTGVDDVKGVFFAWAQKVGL
# Chain of Cytochrome P450 3A4 (Homo sapiens) (P08684 whole entry, looked up): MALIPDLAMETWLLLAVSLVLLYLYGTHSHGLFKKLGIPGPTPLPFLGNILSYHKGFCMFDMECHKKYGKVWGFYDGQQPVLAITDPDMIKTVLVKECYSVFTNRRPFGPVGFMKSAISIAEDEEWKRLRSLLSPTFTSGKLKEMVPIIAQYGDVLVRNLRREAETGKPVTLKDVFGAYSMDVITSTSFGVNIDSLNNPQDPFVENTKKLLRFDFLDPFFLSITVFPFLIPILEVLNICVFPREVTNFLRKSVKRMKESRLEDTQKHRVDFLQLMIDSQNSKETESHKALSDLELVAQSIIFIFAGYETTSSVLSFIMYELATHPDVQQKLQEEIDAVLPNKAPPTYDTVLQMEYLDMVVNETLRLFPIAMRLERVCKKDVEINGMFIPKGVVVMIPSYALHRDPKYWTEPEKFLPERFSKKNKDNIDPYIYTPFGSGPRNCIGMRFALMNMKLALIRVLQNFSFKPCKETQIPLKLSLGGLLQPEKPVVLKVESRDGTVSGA
# Chain of Furin (Homo sapiens) (P09958 whole entry, looked up): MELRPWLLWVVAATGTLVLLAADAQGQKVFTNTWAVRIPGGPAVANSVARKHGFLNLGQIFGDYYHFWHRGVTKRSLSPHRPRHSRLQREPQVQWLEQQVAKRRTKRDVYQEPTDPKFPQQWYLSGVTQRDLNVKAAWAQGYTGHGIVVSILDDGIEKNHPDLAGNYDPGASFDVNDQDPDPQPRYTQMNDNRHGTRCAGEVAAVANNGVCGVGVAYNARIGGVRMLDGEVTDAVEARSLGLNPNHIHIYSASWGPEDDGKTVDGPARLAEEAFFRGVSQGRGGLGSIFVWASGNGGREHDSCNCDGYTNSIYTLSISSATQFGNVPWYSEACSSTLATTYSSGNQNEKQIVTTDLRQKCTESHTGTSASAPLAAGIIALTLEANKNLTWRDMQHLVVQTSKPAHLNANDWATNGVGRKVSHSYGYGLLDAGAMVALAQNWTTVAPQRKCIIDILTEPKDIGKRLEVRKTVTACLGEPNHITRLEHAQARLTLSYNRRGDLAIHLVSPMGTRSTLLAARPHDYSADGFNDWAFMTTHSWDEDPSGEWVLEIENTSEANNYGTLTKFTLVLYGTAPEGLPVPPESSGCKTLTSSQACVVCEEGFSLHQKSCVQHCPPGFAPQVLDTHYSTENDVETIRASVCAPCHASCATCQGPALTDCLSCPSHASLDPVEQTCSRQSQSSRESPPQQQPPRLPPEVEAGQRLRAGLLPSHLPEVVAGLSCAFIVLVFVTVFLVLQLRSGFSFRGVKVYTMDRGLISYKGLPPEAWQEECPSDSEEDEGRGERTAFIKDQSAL
compound,measurement,setting,value
Oc1ccc2c3c1O[C@H]1c4[nH]c5c(N=C=S)cccc5c4C[C@@]4(O)[C@@H](C2)N(CC2CC2)CC[C@]314,Potency,[1],inactive
same,Potency,[2],10000 nM (active)
CN1CCc2cc3c(cc2C1C1OC(=O)c2c1ccc1c2OCO1)OCO3 (centres undefined),Potency,[3],1260 nM (active)
same,Potency,[4],inactive
same,Potency,[5],inactive
same,Potency,[6],inactive
CC(=O)O[C@H]1CC[C@H]2[C@@H]3CC[C@H]4CC(=O)C=C(C)[C@]4(C)[C@H]3CC[C@]12C,Potency,[7],inactive
same,outcome,[8],inactive
same,Potency,[9],inactive
same,outcome,[10],inactive
C=CCN1CCC2(C)c3cc(O)ccc3C[C@H]1[C@H]2C,outcome,[11],inactive
same,"activity change, negative = inhibition",[12]; at 38 µM (top of the series),-29.1% (inactive)
same,Potency,[3],inactive
same,Potency,Furin (Homo sapiens),inactive
same,Potency,[5],inactive
same,Potency,[13],inactive
same,Potency,[6],inactive
COc1ccc(CN(C(=O)[C@@H](N)Cc2c(C)cc(C(N)=O)cc2C)[C@@H](C)c2ncc(-c3ccccc3)[nH]2)cc1C(=O)O,Potency,[7],inactive
same,outcome,[8],inactive
same,Potency,[9],inactive
same,outcome,[10],inactive
CC(=O)OC[C@]12C[C@H](OC(=O)CC(C)C)C(C)=C[C@H]1O[C@@H]1[C@H](O)[C@@H](O)[C@@]2(C)[C@]12CO2,Potency,[1],113 nM (active)
CC1CCCC(=O)CCC/C=C/c2cc(O)cc(O)c2C(=O)O1 (centres undefined),Potency,[3],2000 nM (active)
same,Potency,[4],inactive
C[C@H]1O[C@@H](O[C@H]2CC[C@]3(CO)C4CC[C@]5(C)[C@@H](C6=CC(=O)OC6)CC[C@]5(O)[C@@H]4CC[C@H]3C2)[C@H](O)[C@H](O)[C@@H]1O[C@@H]1O[C@H](CO)[C@@H](O)[C@H](O)[C@H]1O (some centres undefined),activity,[14],-1.28%
CC(=O)N1N=C(c2ccc(N)cc2)c2cc3c(cc2C[C@H]1C)OCO3,Z-AUC,[15],0.45 (inactive)
same,Z-AUC,[15]; measured here: PEO1 parental Z-AUC,0.452
same,Z-AUC,[15]; measured here: PEO4 Z-AUC,0.412
CC1=CC(=O)[C@@H](O)[C@]2(C)C3[C@@H](O)[C@@H]4OC(=O)[C@@H]([C@H]4C)[C@]3(C)C(=O)C[C@@H]12 (some centres undefined),Potency,[1],2240 nM (active)
COc1cc(N2CCN(C)CC2)ccc1N,activity,[14],-33.9%
Cc1ccccc1CN1CCC(N2CCC(n3c(=O)[nH]c4ccccc43)CC2)CC1,outcome,NIH3T3,inactive
CCCCN1[C@@H]2CC[C@H]1CC(OC(c1ccc(F)cc1)c1ccc(F)cc1)C2 (some centres undefined),Potency,[2],5010 nM (active)
same,activity,[14],3.98%
C[C@@H]1CN(Cc2ccc(F)cc2)CCN1C(=O)COc1ccc(Cl)cc1NC(N)=O,Potency,[16],inactive
CN[C@@H]1C[C@H]2O[C@@](C)([C@@H]1OC)n1c3ccccc3c3c4c(c5c6ccccc6n2c5c31)C(=O)NC4,Potency,[16],829 nM (active)
same,Potency,[17],198 nM (active)
C[C@@]1(CO)[C@H](O)CC[C@@]2(C)[C@H]1CC[C@H]1C[C@@H]3C[C@@]12CC[C@]3(O)CO,"activity change, negative = inhibition",[12]; at 17.2 µM (top of the series),10.1% (inactive)
same,Potency,[5],inactive
same,Potency,[6],inactive
Nc1ncnc2c1ncn2[C@@H]1O[C@@H]2COP(O)(=S)O[C@H]2[C@H]1O (some centres undefined),outcome,HEK293T,inactive [at 9.27 µM]
CCC1C2CC3C4N(C)c5ccccc5C45CC(C2C5O)N3C1O (centres undefined),outcome,HEK293T,inactive
C=C1[C@@H](C)[C@H]2[C@H](Cc3ccccc3)NC(=O)[C@]23[C@H](OC(C)=O)/C=C/[C@](C)(O)C(=O)[C@@H](C)C/C=C/[C@H]3[C@@H]1O,Potency,[6],inactive
CN(C)c1cc2c(cc1Sc1nc3c(N)nccc3n1CCNCC(C)(C)C)OCO2,Potency,[2],2240 nM (active)
same,activity,[14],-0.0762%
C=C(C)[C@@H]1[C@H]2OC(=O)[C@H]1[C@]1(O)C[C@H]3O[C@]34C(=O)O[C@H]2[C@]14C,outcome,HEK293T,inactive
same,outcome,NIH3T3,inactive
N#Cc1cn([C@@H]2O[C@H](CO)[C@H](O)[C@@H]2O)c2ncnc(N)c12,activity,[14],-99.9%
Cc1sc2c(c1C)C(c1ccc(Cl)cc1)=N[C@@H](CC(N)=O)c1nnc(C)n1-2,Potency,[17],inactive
C[C@H]1CCC/C=C/C2C[C@H](O)C[C@H]2[C@H](O)/C=C/C(=O)O1 (some centres undefined),Potency,[5],inactive
same,Potency,[16],147 nM (active)
same,Potency,[6],316 nM (active)
same,Potency,[17],140 nM (active)
CCC1NC(=O)C2C(Cl)C(Cl)CN2C(=O)C(CC)NC(=O)CC(c2ccccc2)NC(=O)C(CO)NC1=O (centres undefined),outcome,NIH3T3,inactive [at 17.4 µM]
C=C1C[C@]2(O)[C@@]3(C)CCC(=O)C(C)(C)C3=C(O)C(=O)[C@@]2(C)[C@@H]2C(=O)O[C@@](C)(C(=O)OC)C(=O)[C@@]12C,outcome,HEK293T,inactive [at 17.4 µM]
C=C(CO)C(=O)O[C@H]1CC(=C)[C@@H]2C[C@H](O)C(=C)[C@@H]2[C@H]2OC(=O)C(=C)[C@@H]21,activity,[14],-8.66%
COC1C(O)C(C)OC(OC2C(CO)O[C@@H](O[C@@H]3CC4CCC5C(CC[C@]6(C)[C@@H](C7=CC(=O)OC7)CC[C@]56O)[C@@]4(C)[C@H](OC(C)=O)C3)C(O)C2O)C1O (some centres undefined),outcome,NIH3T3,inactive [at 17.4 µM]
CN1CCN(c2nc3ccccc3nc2Cl)CC1,outcome,HEK293T,inactive
same,outcome,NIH3T3,inactive
CN1C[C@@H]2CN(c3ccc(-c4ccccc4)nn3)C[C@@H]2C1,outcome,NIH3T3,inactive
